Results as given in PubChem BioAssay (NCI).
Compounds without any hit were thinned out: in the full panel of roughly 83,000, 20% have a hit.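 In brief: 96-well plates, 48 h treatment, single concentration, percent growth endpoint.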 A number with no mark means an inactive call. Calls of active or inactive are those of the source. How the source made its calls: active means growth percent below 10; inactive means the rest.

Assays:
Experiment in all cases: NCI-60 one-dose screen, 48 h (100 = growth as untreated, 0 = no growth, -100 = all killed)
NCI-H23 lung = conditions: 10 µM unless noted
NCI-H226 lung = conditions: 10 µM unless noted
NCI-H322M lung = conditions: 10 µM unless noted
HOP-62 NSCLC = conditions: 10 µM unless noted
NCI-H460 lung = conditions: 10 µM unless noted
HOP-92 NSCLC = conditions: 10 µM unless noted
NCI-H522 lung = conditions: 10 µM unless noted
A549/ATCC NSCLC = conditions: 10 µM unless noted
786-0 renal = conditions: 10 µM unless noted
COLO 205 colon = conditions: 10 µM unless noted
DU-145 prostate = conditions: 10 µM unless noted
MALME-3M melanoma = conditions: 10 µM unless noted
MDA-MB-231 breast = conditions: 10 µM unless noted
RXF 393 renal = conditions: 10 µM unless noted
SF-268 CNS = conditions: 10 µM unless noted
SF-295 CNS = conditions: 10 µM unless noted
SF-539 CNS = conditions: 10 µM unless noted
UACC-257 melanoma = conditions: 10 µM
M14 melanoma = conditions: 10 µM unless noted
K-562 leukemia = conditions: 10 µM unless noted

Structure (SMILES): O=[N+]([O-])c1cc(S(=O)(=O)OCC2CO2)ccc1Cl (stereo unspecified)
- growth (NCI-H23 lung): 96%
- growth (NCI-H226 lung): 110%
- growth (NCI-H322M lung): 82.2%
- growth (HOP-62 NSCLC): 111%
- growth (NCI-H460 lung): 109%
- growth (HOP-92 NSCLC): 125%
- growth (NCI-H522 lung): 85.9%
- growth (A549/ATCC NSCLC): 101%
- growth (786-0 renal): 106%
- growth (COLO 205 colon): 117%
- growth (DU-145 prostate): 101%
- growth (MALME-3M melanoma): 98.1%
- growth (MDA-MB-231 breast): 132%
- growth (RXF 393 renal): 103%
- growth (SF-268 CNS): 94.3%
- growth (SF-295 CNS): 101%
- growth (SF-539 CNS): 106%
- growth (UACC-257 melanoma): 100%
- growth (M14 melanoma): 95.1%

Structure (SMILES): COc1cc(NS(C)(=O)=O)ccc1Nc1c2ccc([N+](=O)[O-])cc2nc2c(C)cccc12
- growth (NCI-H23 lung): -0.0901% (active)
- growth (NCI-H226 lung): -23.6% (active)
- growth (NCI-H322M lung): 39.6%
- growth (HOP-62 NSCLC): -2.67% (active)
- growth (NCI-H460 lung): -25.4% (active)
- growth (HOP-92 NSCLC): -23.8% (active)
- growth (NCI-H522 lung): -25.8% (active)
- growth (A549/ATCC NSCLC): -35.8% (active)
- growth (786-0 renal): -3.37% (active)
- growth (COLO 205 colon): 25.3%
- growth (DU-145 prostate): -13.1% (active)
- growth (K-562 leukemia): 4.57% (active)
- growth (MALME-3M melanoma): 14.4%
- growth (RXF 393 renal): 10.4%
- growth (SF-268 CNS): 7.28% (active)
- growth (SF-295 CNS): -43.7% (active)
- growth (SF-539 CNS): -13.7% (active)
- growth (UACC-257 melanoma): 2.11% (active)
- growth (M14 melanoma): 22.6%

Structure (SMILES): CCCCCCc1nc2c(c(C)nn2-c2ccccc2)c2c1CCCCC2
- growth (NCI-H23 lung): 100%
- growth (NCI-H226 lung): 89.2%
- growth (NCI-H322M lung): 110%
- growth (HOP-62 NSCLC): 91.3%
- growth (NCI-H460 lung): 110%
- growth (HOP-92 NSCLC): 91.5%
- growth (NCI-H522 lung): 93.2%
- growth (A549/ATCC NSCLC): 103%
- growth (786-0 renal): 108%
- growth (COLO 205 colon): 107%
- growth (DU-145 prostate): 108%
- growth (K-562 leukemia): 111%
- growth (MALME-3M melanoma): 105%
- growth (RXF 393 renal): 115%
- growth (SF-268 CNS): 105%
- growth (SF-295 CNS): 103%
- growth (SF-539 CNS): 105%
- growth (UACC-257 melanoma): 93.3%
- growth (M14 melanoma): 118%

Structure (SMILES): O=C(CNc1ccc(Cl)cc1)Nc1ccc(-c2nc3ccccc3s2)cc1
- growth (NCI-H23 lung): 39.1%
- growth (NCI-H226 lung): 58.1%
- growth (NCI-H322M lung): 80.3%
- growth (HOP-62 NSCLC): 116%
- growth (NCI-H460 lung): 87.1%
- growth (HOP-92 NSCLC): 97.8%
- growth (NCI-H522 lung): -94.5% (active)
- growth (A549/ATCC NSCLC): 89%
- growth (786-0 renal): 27%
- growth (DU-145 prostate): 70.2%
- growth (K-562 leukemia): 11.9%
- growth (MALME-3M melanoma): -30.5% (active)
- growth (MDA-MB-231 breast): 37.6%
- growth (RXF 393 renal): 84.2%
- growth (SF-268 CNS): 24.1%
- growth (SF-295 CNS): 94.6%
- growth (SF-539 CNS): 78.1%
- growth (UACC-257 melanoma): 90.9%

Structure (SMILES): O=C(CCl)NCCNc1nccc(Nc2ccc(S(=O)(=O)Nc3ccccn3)cc2)n1
- growth (NCI-H23 lung): 22.6%
- growth (NCI-H226 lung): 48%
- growth (NCI-H322M lung): 56.5%
- growth (HOP-62 NSCLC): 26%
- growth (NCI-H460 lung): 2.9% (active)
- growth (HOP-92 NSCLC): 31.2%
- growth (NCI-H522 lung): -63.9% (active)
- growth (A549/ATCC NSCLC): 56.8%
- growth (786-0 renal): -34.5% (active)
- growth (DU-145 prostate): 14.4%
- growth (K-562 leukemia): 17%
- growth (MALME-3M melanoma): 10.2%
- growth (MDA-MB-231 breast): 2.46% (active)
- growth (RXF 393 renal): 36.9%
- growth (SF-268 CNS): 9.86% (active)
- growth (SF-295 CNS): 36.2%
- growth (SF-539 CNS): -15.2% (active)
- growth (UACC-257 melanoma): 31.5%
- growth (M14 melanoma): 3.17% (active)

Structure (SMILES): CCOC(=O)c1ccccc1NC(c1ccccc1)c1ccc2cccnc2c1O (stereo unspecified)
- growth (NCI-H23 lung): 30.3%
- growth (NCI-H226 lung): 7.15% (active)
- growth (NCI-H322M lung): 42.5%
- growth (HOP-62 NSCLC): 16.4%
- growth (NCI-H460 lung): 6.16% (active)
- growth (HOP-92 NSCLC): 16.5%
- growth (NCI-H522 lung): -1.69% (active)
- growth (A549/ATCC NSCLC): 21.6%
- growth (786-0 renal): 1.44% (active)
- growth (COLO 205 colon): 16.3%
- growth (DU-145 prostate): 36.9%
- growth (K-562 leukemia): 30.2%
- growth (MALME-3M melanoma): 54.4%
- growth (RXF 393 renal): 25%
- growth (SF-268 CNS): 28.6%
- growth (SF-295 CNS): 25.4%
- growth (SF-539 CNS): 11.8%
- growth (UACC-257 melanoma): 22.1%
- growth (M14 melanoma): 15.7%

Structure (SMILES): COc1cc(CNC(=O)CSc2nc3ccccc3c(=O)n2Cc2cc(OC)c(OC)c(OC)c2)cc(OC)c1OC
- growth (NCI-H23 lung): 105%
- growth (NCI-H226 lung): 94.5%
- growth (NCI-H322M lung): 95.4%
- growth (HOP-62 NSCLC): 94%
- growth (NCI-H460 lung): 108%
- growth (HOP-92 NSCLC): 106%
- growth (NCI-H522 lung): 81.2%
- growth (A549/ATCC NSCLC): 97%
- growth (786-0 renal): 101%
- growth (COLO 205 colon): 105%
- growth (DU-145 prostate): 108%
- growth (MALME-3M melanoma): 97.5%
- growth (MDA-MB-231 breast): 94.4%
- growth (RXF 393 renal): 97.4%
- growth (SF-268 CNS): 97.5%
- growth (SF-295 CNS): 105%
- growth (SF-539 CNS): 96.3%
- growth (UACC-257 melanoma): 94.2%
- growth (M14 melanoma): 97.2%

Structure (SMILES): c1ccn2nnnc2c1
- growth (NCI-H23 lung): 94.8%
- growth (NCI-H226 lung): 111%
- growth (NCI-H322M lung): 102%
- growth (HOP-62 NSCLC): 87%
- growth (NCI-H460 lung): 105%
- growth (HOP-92 NSCLC): 103%
- growth (NCI-H522 lung): 101%
- growth (A549/ATCC NSCLC): 94.3%
- growth (786-0 renal): 94.3%
- growth (COLO 205 colon): 90.6%
- growth (DU-145 prostate): 103%
- growth (K-562 leukemia): 97.5%
- growth (MALME-3M melanoma): 98.5%
- growth (RXF 393 renal): 110%
- growth (SF-268 CNS): 101%
- growth (SF-295 CNS): 101%
- growth (SF-539 CNS): 95.5%
- growth (UACC-257 melanoma): 101%
- growth (M14 melanoma): -54.6% (active)
